Source: PubChem BioAssay (NCATS)
Several values for one entry are separate records, joined by “and”; a condition that tells them apart may be missing. Identical values can stand only once. Results filed as inconclusive are left out. Activity calls are given as the source filed them. Calls come from the whole dose curve; as a rule, active = well fitted inhibition curve with a large enough effect; inconclusive = small, poorly fitted or top-dose-only effect; inactive = flat fitted curve, though single readings scatter.

These molecules were tested on KB-3-1 (assay: Cytotoxic Profiling of Annotated Libraries Using Quantitative High-Throughput Screening (AID 1296008; note: nearly all actives have a fitted effect of over 60% in size)). Conditions: Five cell lines viability, CellTiter-Glo ATP luminescence, 48-72 h; max response: hits give low values.
Method in brief: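 Cytotoxicity was measured as CellTiter-Glo ATP luminescence, read after 10 min at room temperature. Compound treatment of the cells lasted 48 or 72 hr at 37 degrees Celsius in a qHTS format.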
% is set by controls: 0 for no effect and ±100 for the full control effect; potency is the fitted concentration of half-maximal effect.

Molecule	max response	Potency
CN1CCC(OC(=O)C(Oc2ccc(Cl)cc2)Oc2ccc(Cl)cc2)CC1	-2.63% (inactive)	–
O=C(Nc1ccc(O)cc1)c1ccccc1O	4.06% (inactive)	–
C=CC[N@@+]12CC[C@@]34c5ccccc5N5/C=C6/[C@H]7C[C@H]8[C@@]9(CC[N@@+]8(CC=C)C/C7=C/CO)c7ccccc7N(/C=C(/[C@@H](C[C@@H]31)/C(=C\CO)C2)[C@H]54)[C@@H]69	19.7% (inactive)	–
Cc1cccc(Nc2ncccc2C(=O)O)c1C	14.2% (inactive)	–
O=C(CO)[C@@H](O)[C@H](O)[C@@H](O)C(=O)O	-10% (inactive)	–
C=CC[C@@H]1/C=C(\C)C[C@H](C)C[C@H](OC)[C@H]2O[C@@](O)(C(=O)C(=O)N3CCCC[C@H]3C(=O)O[C@H](/C(C)=C/[C@@H]3CC[C@@H](O)[C@H](OC)C3)[C@H](C)[C@@H](O)CC1=O)[C@H](C)C[C@@H]2OC	2.3% (inactive)	–
C=C1CC[C@H](O)C/C1=C\C=C1/CCC[C@]2(C)[C@@H]([C@H](C)CCCC(C)C)CC[C@@H]12	-5.93% (inactive)	–
NCC[C@H](O)C(=O)N[C@@H]1C[C@H](N)[C@@H](O[C@H]2O[C@H](CN)[C@@H](O)[C@H](O)[C@H]2O)[C@H](O)[C@H]1O[C@H]1O[C@H](CO)[C@@H](O)[C@H](N)[C@H]1O	3.67% (inactive)	–
N[C@H](CC(=O)O)C(=O)O	11.5% (inactive)	–
CC(=O)N[C@@H]([C@@H](O)[C@H](O)[C@H](O)CO)[C@@H](O)CC(=O)C(=O)O	10.5% (inactive)	–
COc1cc(NCCCC(C)N)c2ncccc2c1 (configuration not stated)	-4.33% (inactive)	–
CN1c2c(nc(N)[nH]c2=O)NCC1CNc1ccc(C(=O)NC(CCC(=O)O)C(=O)O)cc1 (configuration not stated)	9% (inactive)	–
OC1OC[C@@H](O)[C@H](O)[C@@H]1O (some centres not stated)	12.5% (inactive)	–
CC1=C(/C=C/C(C)=C/C=C/C(C)=C/C=C/C=C(C)/C=C/C=C(C)/C=C/C2=C(C)C[C@@H](O)CC2(C)C)C(C)(C)C[C@H](O)C1	-5.35% (inactive)	–
CN(Cc1ccccc1)Cc1ccccc1	19.7% (inactive)	–
O=C(O)/C=C/c1ccccc1	5.56% (inactive)	–
C=CC[N+]1([C@H]2C[C@H]3[C@@H]4CC[C@H]5C[C@H](O)[C@@H](N6CCOCC6)C[C@]5(C)[C@H]4CC[C@]3(C)[C@H]2OC(C)=O)CCCC1	7.82% (inactive)	–
CC(C)(C)CC(C)(C)c1cc(Cc2cc(C(C)(C)CC(C)(C)C)cc(-n3nc4ccccc4n3)c2O)c(O)c(-n2nc3ccccc3n2)c1	-2.05% (inactive)	–
CO/N=C(\C(=O)N[C@@H]1C(=O)N2C(C(=O)O)=C(CSC(=O)c3ccco3)CS[C@H]12)c1csc(N)n1	1.31% (inactive)	–

Molecule	max response	Potency
Cc1cc(-c2ccc(N=Nc3ccc4c(S(=O)(=O)O)cc(S(=O)(=O)O)c(N)c4c3O)c(C)c2)ccc1N=Nc1ccc2c(S(=O)(=O)O)cc(S(=O)(=O)O)c(N)c2c1O	–	8.2 µM (active)
O[C@@H]([C@H](O)[C@H](O)CBr)[C@H](O)CBr	-3.83% (inactive)	–
Cc1cc(-c2ccc(N=Nc3c(S(=O)(=O)O)cc4cc(S(=O)(=O)O)cc(N)c4c3O)c(C)c2)ccc1N=Nc1c(S(=O)(=O)O)cc2cc(S(=O)(=O)O)cc(N)c2c1O	–	9.2 µM (active)
CC(C)CCCCCCc1ccc(O)cc1	-10.4% (inactive)	–
CC/C=C\C/C=C\C/C=C\C/C=C\C/C=C\CCCC(=O)O	-1.96% (inactive)	–
CN[C@@H]1[C@@H](O)[C@@H](O[C@@H]2[C@@H](O)[C@H](O[C@H]3O[C@H](CN)[C@@H](O)[C@H](O)[C@H]3O)[C@@H](N)C[C@H]2NC(=O)C(O)CN)OC[C@]1(C)O (some centres not stated)	36% (inactive)	–
CNC(C)CCC=C(C)C (configuration not stated)	-7.11% (inactive)	–
CC(C)C[C@H](NC(=O)[C@@H](COC(C)(C)C)NC(=O)[C@H](Cc1ccc(O)cc1)NC(=O)[C@H](CO)NC(=O)[C@H](Cc1c[nH]c2ccccc12)NC(=O)[C@H](Cc1cnc[nH]1)NC(=O)[C@@H]1CCC(=O)N1)C(=O)N[C@@H](CCCN=C(N)N)C(=O)N1CCC[C@H]1C(=O)NNC(N)=O	-3.63% (inactive) and -15.5% (inactive)	–
O.O.O.O.O.O.O.O=S(=O)([O-])[O-].[Co+2]	-0.614% (inactive)	–
CCN(CC)CCOc1ccc2nc(N(C)C)sc2c1	-23.9% (inactive)	–
NC(N)=NCC1COc2ccccc2O1 (configuration not stated)	-6.36% (inactive)	–
O=C1c2ccccc2C(=O)C1c1ccc(F)cc1	-8.05% (inactive)	–
COc1ccc(C(=O)/C(Br)=C\C(=O)O)cc1	19.2% (inactive)	–
CC(C)(CO)[C@@H](O)C(=O)NCCCC(=O)O	-10.7% (inactive)	–
H-RKDVY-OH	-14.8% (inactive)	–
CCC(O)c1ccccc1 (configuration not stated)	7.91% (inactive)	–
O=C(CCCN1CCN2CCCC2C1)c1ccc(F)cc1 (configuration not stated)	3.11% (inactive)	–
CC[C@@H](C(=O)[C@@H](C)[C@@H](O)[C@H](C)[C@@H]1O[C@@H]([C@@H](CC)C(=O)O)CC[C@@H]1C)[C@H]1O[C@]2(C=C[C@@H](O)[C@]3(CC[C@@](C)([C@H]4CC[C@](O)(CC)[C@H](C)O4)O3)O2)[C@H](C)C[C@@H]1C	-24.3% (inactive)	–
